Several values for one entry are separate records, joined by “and”; a condition that tells them apart may be missing. Equal entries are not always repeated. Records with an inconclusive call do not appear. Activity calls are given as the source filed them. Rule for the calls, unless noted: active = hit-call score of the fitted dose curve at least 0.9, where 1 is the maximum; inconclusive = response in the unintended direction; inactive = score below 0.9.

Assay [1] is described as follows: ATG_TCF_b_cat_CIS: Attagene CIS-FACTORIAL HepG2 Assay for human T-Cell-Factor with beta-catenin (TCF/b-cat) (AID 2282965; active = hit-call score of the fitted dose curve at least 0.9, where 1 is the maximum; inactive = score below 0.9). The settings on record: HepG2 TCF/beta-catenin cis-reporter transcription, actives raise or lower the signal. In outline: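 Endogenous transcription factor activity is captured through cis-promoter reporter constructs transiently introduced into human HepG2 liver cells. Induced reporter mRNA is measured after 24 h and fitted bidirectionally relative to DMSO.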

A short description of assay [2]: ATG_TAL_CIS: Attagene CIS-FACTORIAL HepG2 Assay for human TAL Basal Promoter (AID 2282966; active = hit-call score of the fitted dose curve at least 0.9, where 1 is the maximum; inactive = score below 0.9;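 note: background control endpoint measuring basal TAL promoter reporter mRNA not a specific factor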). The settings on record: HepG2 Attagene cis-factorial TAL promoter reporter; actives raise or lower the signal. In short, it runs like this:
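Endogenous transcription-factor activity is sensed in HepG2 cells through transfected cis-promoter reporter constructs. After 24 h dosing, reporter transcripts are quantified by RT-PCR and capillary electrophoresis. Gain or loss of signal is fitted relative to DMSO.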

Assay [3] can be described thus: ATG_TGFb_CIS: Attagene CIS-FACTORIAL HepG2 Assay for human Transforming Growth Factor (TGF) (AID 2282967; active = hit-call score of the fitted dose curve at least 0.9, where 1 is the maximum; inactive = score below 0.9). The settings on record: HepG2 Attagene CIS TGFb reporter, mRNA transcription; actives raise or lower the signal. In outline: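 HepG2 cells transiently transfected with cis-promoter-driven multiple reporter units measure endogenous TF activity; reporter mRNA quantified at 24 h by RT-PCR, FAM labeling, HpaI digestion and capillary electrophoresis. Bidirectional fit vs DMSO.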

The nature of assay [4]: ATG_VDRE_CIS: Attagene CIS-FACTORIAL HepG2 Assay for human Vitamin D Receptor Element (VDRE) (AID 2282968; active = hit-call score of the fitted dose curve at least 0.9, where 1 is the maximum; inactive = score below 0.9). The following applies: HepG2 VDRE cis-reporter transcription, actives raise or lower the signal. In short, it runs like this:
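Measures endogenous factor activity through cis-element-driven reporter transcripts in transiently transfected HepG2. Cells are treated 24 h; reporter mRNA is quantified by RT-PCR and capillary electrophoresis; fitting is bidirectional.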

The target of assay [5] is Nuclear receptor subfamily 1 group I member 3 (Homo sapiens) (UniProt Q14994). As to the kind of experiment: ATG_CAR_TRANS: Attagene TRANS-FACTORIAL HepG2 Assay for human Constitutive Androstane Receptor (CAR) (AID 2282969).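 Note: activators raise reporter mRNA above DMSO so AC50 marks induction.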 The following applies: HepG2 Attagene TRANS-FACTORIAL CAR reporter. In short, it runs like this: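 Signal is reporter mRNA induction relative to DMSO, measured 24 h after dosing by RT-PCR with fluorescent primer extension and capillary electrophoresis. Human HepG2 liver cells carried transiently transfected chimeric NR-Gal4/GAL4-UAS reporter constructs.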

Assay [6] addresses Estrogen receptor (Homo sapiens) (UniProt P03372). As to the kind of experiment: ATG_ERa_TRANS: Attagene TRANS-FACTORIAL HepG2 Assay for human Estrogen Receptor alpha (ERa) (AID 2282970). The following applies: HepG2 Attagene TRANS ERa GAL4 reporter, mRNA. In outline:
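Transfected HepG2 cells carrying GAL4-UAS-driven reporter units were dosed for 24 hours. Total RNA was reverse-transcribed, reporter sequences PCR-amplified, FAM-labelled, HpaI-digested and resolved by capillary electrophoresis. Increases over DMSO control defined activity.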

The target in assay [7] is X-box-binding protein 1 (Homo sapiens) (UniProt P17861). As to the kind of experiment: ATG_Xbp1_CIS: Attagene CIS-FACTORIAL HepG2 Assay for human X-box Binding Protein 1 (XBP1) (AID 2282972; active = hit-call score of the fitted dose curve at least 0.9, where 1 is the maximum; inactive = score below 0.9). The following applies: HepG2 XBP1 cis-element reporter, Attagene multiplex; actives raise or lower the signal. In outline: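 Changes in reporter transcript abundance, read by RT-PCR and capillary electrophoresis, reflect endogenous transcription factor activity. Transfected HepG2 cells received compound for 24 hours; DMSO defined baseline for bidirectional analysis.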

A short description of assay [8]: ATG_GAL4_TRANS: Attagene TRANS-FACTORIAL HepG2 Assay for GAL4 (Internal Marker) (AID 2282976). The settings on record: HepG2 Attagene TRANS GAL4 internal marker reporter. In short, it runs like this: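 Fluorescence from capillary electrophoresis of labelled RT-PCR products quantifies reporter mRNA induction after 24 h dosing of HepG2 cells carrying transfected GAL4-UAS reporter transcription units. Vehicle DMSO serves as baseline.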

The target in assay [9] is Glucocorticoid receptor (Homo sapiens) (UniProt P04150). As to the kind of experiment: ATG_GR_TRANS: Attagene TRANS-FACTORIAL HepG2 Assay for human Glucocorticoid Receptor (GR) (AID 2282978).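 Note: activators score as hits since higher reporter transcript over DMSO is fitted.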 The settings on record: HepG2 Attagene TRANS GR reporter, mRNA transcription. In outline:
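Transient MRTU transfection of HepG2 (GAL4-UAS reporters, exogenous NR-GAL4 chimeras), 24 h dosing. Readout: reporter transcript via RT-PCR + capillary electrophoresis fluorescence. Positive direction vs DMSO baseline.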

Assay [10] is described as follows: ATG_M_06_TRANS: Attagene TRANS-FACTORIAL HepG2 Assay for M06 Transcription Factor (Internal Marker) (AID 2282983). The settings on record: HepG2 Attagene TRANS M06 internal marker reporter. In short, it runs like this:
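Human liver HepG2 cells bearing transiently transfected chimeric NR-GAL4 reporter units were treated with chemicals for 24 h. Total RNA was reverse-transcribed, reporter sequences amplified and labelled, then quantified by capillary electrophoresis. Activity was fitted upward relative to DMSO.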

The target in assay [11] is Nuclear receptor subfamily 4 group A member 2 (Homo sapiens) (UniProt P43354). Kind of assay: ATG_NURR1_TRANS: Attagene TRANS-FACTORIAL HepG2 Assay for human Nuclear Receptor Related Protein 1 (NURR1) (AID 2282985). The following applies: HepG2 Attagene TRANS reporter, mRNA readout. In outline: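 Measures transcriptional activation by an exogenous NR-Gal4 chimera in transfected HepG2 liver cells. After 24 h, reporter RNA is reverse-transcribed, amplified and resolved by capillary electrophoresis; DMSO defines baseline.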

For assay [12], the target named is Steroid hormone receptor ERR1 (Homo sapiens) (UniProt P11474). Kind of assay: ATG_ERRa_TRANS: Attagene TRANS-FACTORIAL HepG2 Assay for human Estrogen-Related Receptor alpha (ERRa) (AID 2282971). The settings on record: HepG2 Attagene TRANS reporter, ERRa transactivation. In short, it runs like this: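 HepG2 cells were transiently transfected with multiple GAL4-UAS reporter units, then dosed with compound for 24 h. Total RNA was reverse-transcribed, reporter cDNA PCR-amplified and fluorescently labelled, and fragments resolved by capillary electrophoresis; induction was compared with DMSO.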

For assay [13], the target named is Bile acid receptor (Homo sapiens) (UniProt Q96RI1). Kind of assay: ATG_FXR_TRANS: Attagene TRANS-FACTORIAL HepG2 Assay for Farnesoid X Receptor (FXR) (AID 2282979).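 Note: hits raise reporter mRNA above DMSO so AC50 marks FXR activation.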 The following applies: HepG2 Attagene TRANS FXR-GAL4 reporter transcription. In short, it runs like this: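 Chimeric FXR-GAL4 activity in transiently transfected human HepG2 liver cells is scored as induction of reporter mRNA after 24 h of dosing. Detection uses RT-PCR with fluorescent labelling and capillary electrophoresis, with DMSO serving as baseline.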

The target of assay [14] is Oxysterols receptor LXR-beta (Homo sapiens) (UniProt P55055). Kind of assay: ATG_LXRb_TRANS: Attagene TRANS-FACTORIAL HepG2 Assay for human Liver X Receptor beta (LXRb) (AID 2282981). The following applies: HepG2 Attagene TRANS GAL4-LXRb reporter, mRNA. In outline:
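After 24 h of chemical treatment, transfected HepG2 cells yield total RNA; reporter cDNA is PCR-amplified, FAM-labelled, HpaI-cut and run on capillary electrophoresis. Signal reflects chimeric LXRb-Gal4 activity on GAL4-UAS reporters.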

Assay [15] is described as follows: ATG_M_32_TRANS: Attagene TRANS-FACTORIAL HepG2 Assay for M32 Transcription Factor (Internal Marker) (AID 2282984).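 Note: transcript level of a background control reporter unit measured by RT-PCR and capillary electrophoresis.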 The following applies: HepG2 Attagene TRANS M32 internal marker reporter. In outline: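 Cell-based TRANS-format assay in HepG2: exogenous chimeric GAL4 reporter units transiently expressed, compounds applied 24 h. Reporter mRNA detected by RT-PCR plus capillary electrophoresis; this readout is an internal background marker.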

The target in assay [16] is Androgen receptor (Homo sapiens) (UniProt P10275). Kind of assay: ATG_AR_TRANS: Attagene TRANS-FACTORIAL HepG2 Assay for human Androgen Receptor (AR) (AID 2282973). The settings on record: HepG2 Attagene TRANS-FACTORIAL AR reporter transcription. In outline: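 Transfected HepG2, 24 h treatment, chimeric NR-Gal4 driving GAL4-UAS reporters. mRNA induction by RT-PCR/capillary electrophoresis fluorescence; DMSO as negative control and baseline.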

Assay [17] concerns the target Estrogen-related receptor gamma (Homo sapiens) (UniProt P62508). As to the kind of experiment: ATG_ERRg_TRANS: Attagene TRANS-FACTORIAL HepG2 Assay for human Estrogen-Related Receptor gamma (ERRg) (AID 2282977).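 Note: hits increase reporter signal over DMSO so potencies reflect activators.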 The following applies: HepG2 Attagene TRANS reporter, ERRg transactivation. In short, it runs like this: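 Exogenous NR-Gal4 chimera activity was assessed in HepG2 cells bearing transfected GAL4-UAS reporters. After 24 h dosing, total RNA underwent RT-PCR, fluorescent primer extension and HpaI digestion before capillary electrophoresis, with gain of signal scored against DMSO.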

Androgen receptor (Homo sapiens), sequence (P10275 whole entry, looked up, the tested form may be a part): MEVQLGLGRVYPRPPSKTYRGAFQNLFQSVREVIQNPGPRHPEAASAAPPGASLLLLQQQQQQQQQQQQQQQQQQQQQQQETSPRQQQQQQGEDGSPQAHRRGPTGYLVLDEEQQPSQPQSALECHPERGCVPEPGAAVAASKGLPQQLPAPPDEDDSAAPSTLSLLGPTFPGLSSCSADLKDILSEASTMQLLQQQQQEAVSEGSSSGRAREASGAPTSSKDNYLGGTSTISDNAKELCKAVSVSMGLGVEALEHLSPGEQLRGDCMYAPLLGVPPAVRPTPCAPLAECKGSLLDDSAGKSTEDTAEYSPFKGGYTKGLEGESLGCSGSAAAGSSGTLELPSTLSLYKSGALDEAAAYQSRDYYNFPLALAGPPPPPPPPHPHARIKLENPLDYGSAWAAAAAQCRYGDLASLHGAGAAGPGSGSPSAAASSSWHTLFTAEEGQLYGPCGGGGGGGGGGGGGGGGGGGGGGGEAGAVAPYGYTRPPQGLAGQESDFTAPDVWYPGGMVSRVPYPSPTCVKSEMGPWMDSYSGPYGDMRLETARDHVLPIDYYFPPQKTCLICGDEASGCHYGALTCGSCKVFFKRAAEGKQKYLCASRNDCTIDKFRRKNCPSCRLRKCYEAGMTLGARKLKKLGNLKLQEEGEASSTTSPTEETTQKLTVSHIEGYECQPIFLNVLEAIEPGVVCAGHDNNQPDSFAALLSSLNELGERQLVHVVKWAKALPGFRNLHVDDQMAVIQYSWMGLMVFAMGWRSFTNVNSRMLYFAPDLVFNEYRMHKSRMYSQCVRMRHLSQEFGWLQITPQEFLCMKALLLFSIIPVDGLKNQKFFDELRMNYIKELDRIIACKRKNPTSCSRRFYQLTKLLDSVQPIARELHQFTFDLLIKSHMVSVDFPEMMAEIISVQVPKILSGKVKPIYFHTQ
Bile acid receptor (Homo sapiens), sequence (Q96RI1 whole entry, looked up, the tested form may be a part): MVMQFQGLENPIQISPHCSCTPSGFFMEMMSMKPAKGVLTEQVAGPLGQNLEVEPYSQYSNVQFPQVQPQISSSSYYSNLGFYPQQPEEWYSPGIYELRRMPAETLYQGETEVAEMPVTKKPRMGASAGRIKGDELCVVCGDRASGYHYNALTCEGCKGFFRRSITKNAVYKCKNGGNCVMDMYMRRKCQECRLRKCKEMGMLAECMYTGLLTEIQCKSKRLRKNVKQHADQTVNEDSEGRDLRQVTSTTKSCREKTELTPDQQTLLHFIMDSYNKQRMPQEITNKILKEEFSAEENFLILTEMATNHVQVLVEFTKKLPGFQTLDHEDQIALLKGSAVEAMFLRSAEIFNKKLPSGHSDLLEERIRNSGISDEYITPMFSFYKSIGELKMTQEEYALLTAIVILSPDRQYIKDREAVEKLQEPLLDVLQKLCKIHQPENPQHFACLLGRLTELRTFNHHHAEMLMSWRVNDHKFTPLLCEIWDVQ
X-box-binding protein 1 (Homo sapiens), sequence (P17861 whole entry, looked up): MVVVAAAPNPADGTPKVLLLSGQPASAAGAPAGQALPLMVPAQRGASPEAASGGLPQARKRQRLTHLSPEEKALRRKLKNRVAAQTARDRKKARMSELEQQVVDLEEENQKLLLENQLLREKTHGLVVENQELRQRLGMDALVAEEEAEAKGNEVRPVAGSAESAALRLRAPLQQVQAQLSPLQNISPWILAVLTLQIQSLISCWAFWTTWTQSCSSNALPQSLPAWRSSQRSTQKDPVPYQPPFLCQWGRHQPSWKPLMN
Glucocorticoid receptor (Homo sapiens), sequence (P04150 whole entry, looked up, the tested form may be a part): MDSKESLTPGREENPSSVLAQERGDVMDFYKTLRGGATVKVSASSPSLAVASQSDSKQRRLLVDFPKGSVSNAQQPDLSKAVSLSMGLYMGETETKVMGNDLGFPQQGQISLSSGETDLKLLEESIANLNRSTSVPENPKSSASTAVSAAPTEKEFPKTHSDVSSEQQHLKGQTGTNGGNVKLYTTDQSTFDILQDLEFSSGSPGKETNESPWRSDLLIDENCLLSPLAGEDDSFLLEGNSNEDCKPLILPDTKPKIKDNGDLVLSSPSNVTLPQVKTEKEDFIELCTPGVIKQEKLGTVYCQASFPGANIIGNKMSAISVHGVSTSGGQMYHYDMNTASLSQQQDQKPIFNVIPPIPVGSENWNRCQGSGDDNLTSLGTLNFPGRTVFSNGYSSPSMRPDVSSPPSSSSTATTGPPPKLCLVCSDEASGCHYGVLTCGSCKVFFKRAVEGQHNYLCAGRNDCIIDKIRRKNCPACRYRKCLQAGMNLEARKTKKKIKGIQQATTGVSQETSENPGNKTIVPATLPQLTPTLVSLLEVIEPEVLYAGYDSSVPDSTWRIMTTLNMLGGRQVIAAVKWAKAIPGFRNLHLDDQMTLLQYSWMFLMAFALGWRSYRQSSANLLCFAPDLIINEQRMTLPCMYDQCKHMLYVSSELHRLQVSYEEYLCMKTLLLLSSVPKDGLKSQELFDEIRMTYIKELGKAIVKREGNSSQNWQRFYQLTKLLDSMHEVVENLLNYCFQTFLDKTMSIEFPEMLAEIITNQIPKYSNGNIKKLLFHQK
Oxysterols receptor LXR-beta (Homo sapiens), sequence (P55055 whole entry, looked up, the tested form may be a part): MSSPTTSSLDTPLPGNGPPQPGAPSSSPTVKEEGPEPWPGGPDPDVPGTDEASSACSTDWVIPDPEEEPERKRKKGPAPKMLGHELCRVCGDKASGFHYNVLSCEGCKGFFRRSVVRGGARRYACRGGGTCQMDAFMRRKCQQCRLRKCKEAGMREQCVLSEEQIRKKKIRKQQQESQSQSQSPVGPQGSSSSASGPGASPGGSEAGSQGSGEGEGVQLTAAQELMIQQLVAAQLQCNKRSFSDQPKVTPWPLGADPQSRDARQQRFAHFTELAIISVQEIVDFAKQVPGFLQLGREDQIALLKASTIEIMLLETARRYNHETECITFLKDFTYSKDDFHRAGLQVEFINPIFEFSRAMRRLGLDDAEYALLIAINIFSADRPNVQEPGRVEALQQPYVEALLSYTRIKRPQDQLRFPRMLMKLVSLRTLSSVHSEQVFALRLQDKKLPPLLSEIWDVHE
Nuclear receptor subfamily 1 group I member 3 (Homo sapiens), sequence (Q14994 whole entry, looked up, the tested form may be a part): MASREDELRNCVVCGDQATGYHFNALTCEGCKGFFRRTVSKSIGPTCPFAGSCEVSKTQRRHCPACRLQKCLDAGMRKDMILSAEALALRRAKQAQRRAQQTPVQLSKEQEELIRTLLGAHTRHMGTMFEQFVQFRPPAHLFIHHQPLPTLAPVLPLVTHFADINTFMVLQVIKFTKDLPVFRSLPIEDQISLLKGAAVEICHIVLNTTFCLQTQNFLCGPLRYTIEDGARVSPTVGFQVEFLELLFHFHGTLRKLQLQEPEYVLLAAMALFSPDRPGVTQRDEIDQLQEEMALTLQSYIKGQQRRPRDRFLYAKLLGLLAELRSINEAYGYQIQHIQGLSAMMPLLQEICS
Steroid hormone receptor ERR1 (Homo sapiens), sequence (P11474 whole entry, looked up, the tested form may be a part): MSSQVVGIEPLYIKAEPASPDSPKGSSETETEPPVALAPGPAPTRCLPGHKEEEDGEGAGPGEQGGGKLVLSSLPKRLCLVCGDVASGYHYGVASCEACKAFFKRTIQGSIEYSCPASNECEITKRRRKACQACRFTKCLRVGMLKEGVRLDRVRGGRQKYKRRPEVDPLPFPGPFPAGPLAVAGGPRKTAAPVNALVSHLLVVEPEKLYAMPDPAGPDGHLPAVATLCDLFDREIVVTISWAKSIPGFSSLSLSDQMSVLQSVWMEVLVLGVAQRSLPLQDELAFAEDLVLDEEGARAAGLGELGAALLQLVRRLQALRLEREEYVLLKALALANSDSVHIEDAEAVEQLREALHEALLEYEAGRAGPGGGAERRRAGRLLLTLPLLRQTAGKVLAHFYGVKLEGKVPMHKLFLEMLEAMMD
Nuclear receptor subfamily 4 group A member 2 (Homo sapiens), sequence (P43354 whole entry, looked up, the tested form may be a part): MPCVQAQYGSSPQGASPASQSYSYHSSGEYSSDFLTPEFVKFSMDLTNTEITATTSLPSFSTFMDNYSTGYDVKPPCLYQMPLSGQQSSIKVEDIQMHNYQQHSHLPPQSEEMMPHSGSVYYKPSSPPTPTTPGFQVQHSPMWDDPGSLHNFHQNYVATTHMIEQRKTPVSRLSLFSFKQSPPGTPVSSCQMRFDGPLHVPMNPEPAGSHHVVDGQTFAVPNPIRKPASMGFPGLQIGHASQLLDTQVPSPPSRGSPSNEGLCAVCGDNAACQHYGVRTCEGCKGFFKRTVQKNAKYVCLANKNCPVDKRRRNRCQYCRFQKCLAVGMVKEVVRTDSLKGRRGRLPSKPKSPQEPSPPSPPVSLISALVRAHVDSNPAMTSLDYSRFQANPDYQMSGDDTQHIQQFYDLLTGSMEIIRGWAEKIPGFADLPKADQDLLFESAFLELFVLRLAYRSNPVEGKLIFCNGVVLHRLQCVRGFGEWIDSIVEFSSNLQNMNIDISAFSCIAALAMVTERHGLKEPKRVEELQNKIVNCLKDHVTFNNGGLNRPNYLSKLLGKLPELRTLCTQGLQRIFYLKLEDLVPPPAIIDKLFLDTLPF
Estrogen receptor (Homo sapiens), sequence (P03372 whole entry, looked up, the tested form may be a part): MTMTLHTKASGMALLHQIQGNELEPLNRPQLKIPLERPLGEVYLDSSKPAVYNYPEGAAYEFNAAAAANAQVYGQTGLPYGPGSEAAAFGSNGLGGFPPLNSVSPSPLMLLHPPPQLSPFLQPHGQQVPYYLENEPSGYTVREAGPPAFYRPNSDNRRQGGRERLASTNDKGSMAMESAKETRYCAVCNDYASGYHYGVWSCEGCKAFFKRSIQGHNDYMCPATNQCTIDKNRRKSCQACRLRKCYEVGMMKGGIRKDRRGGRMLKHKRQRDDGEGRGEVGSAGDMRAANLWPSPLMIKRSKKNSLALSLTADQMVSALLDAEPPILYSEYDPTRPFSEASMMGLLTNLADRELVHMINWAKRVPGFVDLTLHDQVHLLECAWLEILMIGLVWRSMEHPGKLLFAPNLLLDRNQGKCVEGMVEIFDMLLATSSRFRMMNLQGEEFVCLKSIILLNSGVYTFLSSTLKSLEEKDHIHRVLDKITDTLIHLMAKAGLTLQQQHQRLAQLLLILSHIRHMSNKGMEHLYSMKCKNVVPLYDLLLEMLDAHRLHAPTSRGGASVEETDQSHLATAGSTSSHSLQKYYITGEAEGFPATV

On to `CCCCN(CCCC)SN(C)C(=O)Oc1cccc2c1OC(C)(C)C2`, for which the call in assay [1], in assay [2], in assay [3], in [4], in [5] and in assay [7] was inactive. In addition, the compound was classed as inactive in [8], in assay [9], in [10] and in [11]. The AC50 in assay [6] was 75.5 µM (active).

Take `N#Cc1cc([N+](=O)[O-])ccc1N`: the call in assay [1], in assay [2], in assay [3], in [4], in [5] and in assay [6] was inactive. Further, the outcome in assay [12], in [7], in assay [8], in assay [9], in [13] and in assay [14] was inactive. Further, the compound was called inactive in [10] and in assay [15].

As to `O=S(=O)(F)C(F)(F)C(F)(F)C(F)(F)C(F)(F)C(F)(F)C(F)(F)C(F)(F)C(F)(F)F`, the result in assay [1], in assay [2], in assay [3], in assay [4], in assay [5] and in assay [6] was inactive. In addition, the compound was called inactive in [12], in assay [7], in assay [16], in assay [17], in assay [9] and in assay [14]. Also, the call in assay [10] and in assay [15] was inactive.

For the compound `OCC(F)(F)OC(F)(F)C(F)(F)OC(F)(F)C(F)(F)OC(F)(F)F`, the compound was classed as inactive in assay [1], in assay [2], in [3], in assay [4], in assay [5] and in assay [12]. The outcome in [7], in assay [16], in assay [8], in assay [17], in [9] and in assay [13] was inactive. In addition, the compound was classed as inactive in assay [14], in [10], in assay [15] and in assay [11]. Moreover, in assay [6], the AC50 is 6.04 µM (active) and 4.34 µM (active).

Take `O=P(Oc1ccccc1)(Oc1ccccc1)Oc1ccccc1`: the call in [1], in assay [2], in assay [3], in [5], in assay [6] and in assay [8] was inactive. Moreover, the call in assay [9], in assay [13], in assay [10] and in assay [15] was inactive. Further, the figures for the AC50 in assay [4] and in [7] were 7.17 µM (active) and 49.4 µM (active), respectively.

By AC50 is commonly meant the concentration giving half of the maximal activity seen.

For the origin of these results see PubChem BioAssay (EPA / NIEHS).
